Data reported in PubChem BioAssay (Tox21).
Records with an inconclusive call do not appear. Calls of active or inactive are those of the source. Unless noted, calls come from the whole dose curve; as a rule, active = well fitted curve in the direction sought with a large enough effect in the repeat runs; inconclusive = weak or mixed curves; inactive = no such curve, though single readings can be large; an effect the other way counts as inactive or inconclusive.

How the values were obtained:
[1] = molecular target: Acetylcholinesterase (Homo sapiens) (UniProt P22303); test: Acetylcholinesterase (AChE) small molecule antagonists: enzyme-based qHTS assay (AID 1347397; calls by dose curve; note: nearly all actives have a fitted effect of over 55% in size); conditions: Potency: AChE enzyme activity inhibition; outcome: AChE enzyme activity inhibition
Acetylcholinesterase (Homo sapiens), sequence (P22303 whole entry, looked up): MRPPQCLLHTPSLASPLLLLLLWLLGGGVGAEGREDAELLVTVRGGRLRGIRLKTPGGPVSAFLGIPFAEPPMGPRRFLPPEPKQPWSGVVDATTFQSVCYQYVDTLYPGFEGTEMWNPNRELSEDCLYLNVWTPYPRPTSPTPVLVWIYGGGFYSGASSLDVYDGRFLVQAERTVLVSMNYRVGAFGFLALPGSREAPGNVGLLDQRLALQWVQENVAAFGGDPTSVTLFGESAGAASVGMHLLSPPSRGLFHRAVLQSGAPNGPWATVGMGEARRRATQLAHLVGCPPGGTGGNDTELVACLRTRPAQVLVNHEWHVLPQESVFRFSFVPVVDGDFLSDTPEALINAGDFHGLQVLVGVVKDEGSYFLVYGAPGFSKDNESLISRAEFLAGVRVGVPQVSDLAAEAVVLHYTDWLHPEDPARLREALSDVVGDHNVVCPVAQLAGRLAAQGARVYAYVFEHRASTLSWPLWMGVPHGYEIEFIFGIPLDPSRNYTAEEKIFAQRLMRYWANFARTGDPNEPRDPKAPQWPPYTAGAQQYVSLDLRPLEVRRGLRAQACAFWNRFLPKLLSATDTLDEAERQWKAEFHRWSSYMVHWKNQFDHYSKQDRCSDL
Method in brief: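 rhAChE 50 mU/mL (dispensed) + cpd or DMSO, 30 min RT; add DTNB/acetylthiocholine cocktail, 10 min RT; colorimetric thiocholine readout. qHTS, 1536-well format.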

[2] = molecular target: Acetylcholinesterase (Homo sapiens) (UniProt P22303); test: Acetylcholinesterase (AChE) small molecule antagonists: fluorescence cell-based qHTS assay (AID 1347398; calls by dose curve; note: nearly all actives have a fitted effect of over 50% in size); conditions: Potency: AChE activity; outcome: AChE activity
Method in brief: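 Read-out is Thiolite Green fluorescence at Ex/Em = 490/520 nm, formed by reaction with thiocholine released when cellular AChE in SH-SY5Y cells hydrolyzes acetylthiocholine. Compounds were preincubated 30 min at 37 C before substrate.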

[3] = molecular target: Acetylcholinesterase (Homo sapiens) (UniProt P22303); test: Acetylcholinesterase (AChE) small molecule antagonists: enzyme-based qHTS assay with human liver microsomes (AID 1347399; calls by dose curve; note: nearly all actives have a fitted effect of over 60% in size); conditions: Potency: qHTS inhibition; outcome: qHTS inhibition
Method in brief: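 Recombinant human AChE (50 mU/mL in the enzyme mix) and human liver microsomes (0.25 mg/mL final) were preincubated with compound and NADPH (0.25 mg/mL final) for 30 min at 37 C. Acetylthiocholine/DTNB was then added; thiocholine was read colorimetrically after 10 min at room temperature.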

[4] = qHTS assay for small molecule agonists of the p53 signaling pathway (AID 651631; calls by dose curve; note: nearly all actives have a fitted effect of over 15% in size)
Method in brief: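 We treat p53RE-bla HCT-116 cells with compounds for 16 h at 37 °C, add LiveBLAzer B/G FRET substrate for 2 h at room temperature, and measure fluorescence intensity.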

[5] = qHTS assay for small molecules that induce genotoxicity in human embryonic kidney cells expressing luciferase-tagged ATAD5 (AID 651632); note: nearly all actives have a fitted effect of over 15% in size
Method in brief: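 HEK293T cells carrying luciferase-tagged ATAD5 were given compound or DMSO vehicle and incubated 16 hr at 37C, 5% CO2. Luciferase activity was read after 30 min at room temperature with Amplite; a rise signals genotoxic stress.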

[6] = qHTS assay for small molecule agonists of the p53 signaling pathway - cell viability (AID 651633; calls by dose curve;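 note: p53RE-bla HCT reporter cells with a stable beta-lactamase p53 reporter; series mostly up to about 83 µM; nearly all actives have a fitted effect of over 30% in size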)
Method in brief: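 Viability counter-read: CellTiter-Glo luminescence (30 min, room temperature) in the same p53RE-bla plates. These plates had been exposed to compounds for 16 h at 37 C.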

[7] = qHTS assay for small molecules that induce genotoxicity in human embryonic kidney cells expressing luciferase-tagged ATAD5 - cell viability (AID 651634; calls by dose curve; note: nearly all actives have a fitted effect of over 25% in size)
Method in brief: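 HEK293T cells carrying luciferase-tagged ATAD5, 2,000 cells/well, exposed to compound for 15.5 hr at 37C. Viability read as live-cell protease activity by CellTiter-Fluor fluorescence after 30 min at 37C.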

[8] = qHTS assay for small molecule disruptors of the mitochondrial membrane potential - cell viability (AID 720634; calls by dose curve;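 note: human HepG2 liver cancer cells; series mostly up to about 83 µM; nearly all actives have a fitted effect of over 20% in size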)
Method in brief: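 HepG2 cells, 2,000 per well, attached overnight, then treated 1 hr at 37 C, 5% CO2. Viability read as ATP by CellTiter-Glo luminescence after 30 min at room temperature. Read in the same wells as the m-MPI membrane-potential dye assay.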

[9] = qHTS assay to test for compound auto fluorescence at 590 nm (red) in HepG2 cells (AID 720674)
Method in brief: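 We screened compounds on adherent HepG2 cells, incubating them for an hour at 37 C in 5% CO2 before reading emission at 590 nm under 540 nm excitation; values reflect equivalence to Rose Bengal sodium fluorescence.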

[10] = qHTS assay to test for compound auto fluorescence at 460 nm (blue) in HEK293 cells (AID 720678)
Method in brief: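 HEK293, 2,000 cells/well, 10% dialyzed FBS; attach 4-5 hr 37C; pin compound or DMSO; o/n 37C/5% CO2; fluorescence 405/460 nm; triamterene-equivalent units.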

[11] = qHTS assay to test for compound auto fluorescence at 535 nm (green) in HEK293 cells (AID 720680)
[12] = qHTS assay to test for compound auto fluorescence at 460 nm (blue) in HEK293 cell free culture (AID 720681)
Method in brief: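 Blue fluorescence (Ex 405/Em 460 nm, triamterene-equivalent) was read immediately after pin transfer of compound or DMSO into medium (DMEM, 10% FBS) without cells.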

[13] = qHTS assay to test for compound auto fluorescence at 535 nm (green) in HEK293 cell free culture (AID 720682)
Method in brief: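 Green-channel intensity (Ex/Em 485/535 nm) was recorded from compound-treated wells containing only DMEM with 10% FBS. Fluorescein provided the equivalency standard.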

[14] = qHTS assay to test for compound auto fluorescence at 590 nm (red) in HEK293 cell free culture (AID 720683)
Method in brief: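 Red-channel autofluorescence of compounds in culture medium (DMEM, 10% FBS), no cells, measured at 540/590 nm. Rose Bengal sodium is the reference fluorophore for equivalence.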

[15] = qHTS assay to test for compound auto fluorescence at 590 nm (red) in HepG2 cell free culture (AID 720684)
Method in brief: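 Steps: dispense MEM/10% FBS medium, no cells; pin compound or DMSO vehicle; read red channel, Ex/Em 540/590 nm. Output given as Rose Bengal sodium equivalents.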

[16] = qHTS assay to test for compound auto fluorescence at 460 nm (blue) in HepG2 cell free culture (AID 720685)
Method in brief: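 Compound (23 nL) or DMSO pinned into cell-free MEM with 10% FBS; blue fluorescence read at 405/460 nm excitation/emission, expressed as auto-fluorescence equivalency to triamterene.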

[17] = qHTS assay to test for compound auto fluorescence at 535 nm (green) in HepG2 cell free culture (AID 720686)
[18] = qHTS assay to test for compound auto fluorescence at 460 nm (blue) in HepG2 cells (AID 720687)
Method in brief: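 Blue-channel autofluorescence (Ex/Em 405/460 nm, triamterene-equivalent) was measured after 1 hr compound exposure at 37 C, 5% CO2. Cells were HepG2, plated overnight at 37 C in MEM plus 10% FBS.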

[19] = qHTS assay to identify small molecule antagonists of the glucocorticoid receptor (GR) signaling pathway - cell viability counter screen (AID 720693); note: nearly all actives have a fitted effect of over 55% in size
[20] = qHTS assay for identifying genotoxic compounds that show differential cytotoxicity against isogenic chicken DT40 cell lines with known DNA damage response pathways - Rad54/Ku70 mutant cell line (AID 743015); note: nearly all actives have a fitted effect of over 60% in size
[21] = qHTS assay to identify small molecule antagonists of the androgen receptor (AR) signaling pathway - cell viability counter screen (AID 743033; note: nearly all actives have a fitted effect of over 45% in size)
[22] = molecular target: Androgen receptor (Homo sapiens) (UniProt P10275); test: qHTS assay to identify small molecule antagonists of the androgen receptor (AR) signaling pathway (AID 743035; active = well fitted inhibition curve with a large enough effect in the signal ratio in the repeat runs, not every such curve was filed as active; the % refers to the signal ratio)
Androgen receptor (Homo sapiens), sequence (P10275 whole entry, looked up): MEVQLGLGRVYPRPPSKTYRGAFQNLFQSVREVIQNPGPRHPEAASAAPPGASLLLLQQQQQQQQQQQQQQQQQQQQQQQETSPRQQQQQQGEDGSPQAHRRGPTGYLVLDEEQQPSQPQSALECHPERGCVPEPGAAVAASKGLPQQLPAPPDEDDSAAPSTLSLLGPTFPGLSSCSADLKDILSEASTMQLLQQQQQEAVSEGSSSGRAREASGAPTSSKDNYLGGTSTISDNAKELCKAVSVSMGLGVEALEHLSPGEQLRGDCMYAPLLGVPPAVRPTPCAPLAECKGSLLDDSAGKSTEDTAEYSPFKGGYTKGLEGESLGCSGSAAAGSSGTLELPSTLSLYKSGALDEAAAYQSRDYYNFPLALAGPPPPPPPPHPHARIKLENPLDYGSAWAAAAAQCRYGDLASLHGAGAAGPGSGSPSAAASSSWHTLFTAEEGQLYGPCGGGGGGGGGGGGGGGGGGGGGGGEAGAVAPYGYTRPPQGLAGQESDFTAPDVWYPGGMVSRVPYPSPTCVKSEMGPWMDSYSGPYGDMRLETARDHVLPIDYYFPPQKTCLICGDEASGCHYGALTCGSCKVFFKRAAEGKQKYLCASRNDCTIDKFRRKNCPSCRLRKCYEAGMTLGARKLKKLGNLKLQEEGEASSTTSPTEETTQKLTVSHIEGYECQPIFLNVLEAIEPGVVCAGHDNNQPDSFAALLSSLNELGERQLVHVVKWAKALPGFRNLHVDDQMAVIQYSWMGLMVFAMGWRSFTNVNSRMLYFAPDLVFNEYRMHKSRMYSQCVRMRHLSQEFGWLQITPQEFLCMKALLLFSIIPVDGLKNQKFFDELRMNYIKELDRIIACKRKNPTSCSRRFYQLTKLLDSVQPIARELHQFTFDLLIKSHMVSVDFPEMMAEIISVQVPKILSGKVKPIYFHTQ
Method in brief: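 HEK293 cells stably carrying UAS-beta-lactamase reporter, 2,000/well, given compounds plus R1881 agonist and incubated 16 h at 37C. LiveBLAzer B/G FRET substrate then added for 2 h at room temperature before fluorescence reading.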

[23] = molecular target: Androgen receptor (Homo sapiens) (UniProt P10275); test: qHTS assay to identify small molecule agonists of the androgen receptor (AR) signaling pathway (AID 743036; active = well fitted activation curve with a large enough effect in the signal ratio in the repeat runs, with a control signal flat, not every such curve was filed as active; the % refers to the signal ratio)
Method in brief: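 Cell-based FRET reporter assay: HEK293 line with a UAS-beta-lactamase construct, compounds added in DMSO, 16 h exposure at 37C, then 2 h substrate step at room temperature and fluorescence intensity read.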

[24] = molecular target: Androgen receptor (Homo sapiens) (UniProt P10275); test: qHTS assay to identify small molecule agonists of the androgen receptor (AR) signaling pathway using the MDA cell line (AID 743040; note: nearly all actives have a fitted effect of over 20% in size)
Method in brief: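 Cells plated, 5 h at 37C/0% CO2; compound or DMSO pinned; 16 h at 37C; ONE-Glo added; luminescence measured after 30 min at room temperature. Reporter line: MDA-kb2 with MMTV-luciferase responsive to AR and GR.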

[25] = qHTS assay to identify small molecule antagonists of the androgen receptor (AR) signaling pathway using the MDA cell line - cell viability counter screen (AID 743041; note: nearly all actives have a fitted effect of over 45% in size)
Method in brief: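 Cells were plated at 3,000 per well and left 5 h. Compounds in DMSO were then pinned in, followed by R1881. After 16 h at 37C, CellTiter-Fluor fluorescence gave viability.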

[26] = molecular target: Androgen receptor (Homo sapiens) (UniProt P10275); test: qHTS assay to identify small molecule antagonists of the androgen receptor (AR) signaling pathway using the MDA cell line (AID 743042; note: nearly all actives have a fitted effect of over 55% in size)
Method in brief: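 Antagonist mode: compounds plus R1881 agonist added to MDA-kb2 AR-luc cells, incubated 16 h at 37C. Luciferase reporter luminescence quantified, with multiplexed CellTiter-Fluor readout for cell viability.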

[27] = qHTS assay to identify small molecule antagonists of the thyroid receptor (TR) signaling pathway - cell viability counter screen (AID 743064); note: nearly all actives have a fitted effect of over 50% in size
Method in brief: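 In rat pituitary GH3.TRE-Luc reporter cells co-exposed to compound and 1 nM T3 for 23.5 h, cytotoxicity was assessed with CellTiter-Fluor in the same wells, read by fluorescence.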

[28] = qHTS assay to identify small molecule antagonists of the thyroid receptor (TR) signaling pathway (AID 743065); note: series mostly up to about 70 µM; nearly all actives have a fitted effect of over 55% in size
Method in brief: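 Antagonism measured as loss of luciferase signal in GH3 cells stably carrying a TRE-luciferase reporter, co-treated with compound and T3 (1 nM final) for 23.5 h at 37 C. Viability was read in the same well by CellTiter-Fluor.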

[29] = system: thyroid hormone receptor (rat, GH3 cells); test: qHTS assay to identify small molecule agonists of the thyroid receptor (TR) signaling pathway (AID 743066; calls by dose curve)
[30] = molecular target: Estrogen receptor (Homo sapiens) (UniProt P03372); test: qHTS assay to identify small molecule antagonists of the estrogen receptor alpha (ER-alpha) signaling pathway (AID 743069; active = well fitted curve in the direction sought with a large enough effect in the signal ratio in the repeat runs, not every such curve was filed as active; the % refers to the signal ratio)
Estrogen receptor (Homo sapiens), sequence (P03372 whole entry, looked up): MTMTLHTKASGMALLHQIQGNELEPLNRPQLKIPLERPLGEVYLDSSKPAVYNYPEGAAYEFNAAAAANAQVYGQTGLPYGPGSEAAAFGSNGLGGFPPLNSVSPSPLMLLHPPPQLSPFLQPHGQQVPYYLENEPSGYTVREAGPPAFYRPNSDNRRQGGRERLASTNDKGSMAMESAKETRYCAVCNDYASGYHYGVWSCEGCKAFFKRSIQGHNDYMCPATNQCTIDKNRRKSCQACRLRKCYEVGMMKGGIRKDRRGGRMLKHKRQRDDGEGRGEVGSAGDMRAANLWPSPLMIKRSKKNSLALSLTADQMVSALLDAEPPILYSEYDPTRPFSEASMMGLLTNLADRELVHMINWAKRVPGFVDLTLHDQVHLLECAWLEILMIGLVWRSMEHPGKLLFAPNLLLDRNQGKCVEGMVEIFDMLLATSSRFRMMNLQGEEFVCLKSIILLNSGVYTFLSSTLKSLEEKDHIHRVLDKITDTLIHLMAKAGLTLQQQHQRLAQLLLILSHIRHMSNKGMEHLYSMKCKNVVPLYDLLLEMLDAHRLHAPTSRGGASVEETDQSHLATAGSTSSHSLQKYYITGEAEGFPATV
Method in brief: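 ER-alpha-UAS-bla GripTite HEK293 line; 2% charcoal-stripped FBS overnight; plated, 4 hr 37C/5% CO2; cpd in DMSO + 17beta-estradiol, 18 hr 37C; LiveBLAzer B/G FRET substrate 2 hr RT; fluorescence intensity.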

[31] = qHTS assay to identify small molecule antagonists of the estrogen receptor alpha (ER-alpha) signaling pathway - cell viability counter screen (AID 743074; calls by dose curve;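 note: HEK293 cells carrying ER-alpha-UAS-bla reporter stimulated with 17beta-estradiol; nearly all actives have a fitted effect of over 45% in size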)
[32] = molecular target: Estrogen receptor (Homo sapiens) (UniProt P03372); test: qHTS assay to identify small molecule agonists of the estrogen receptor alpha (ER-alpha) signaling pathway (AID 743075; calls by dose curve;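 note: HEK293 GripTite cells with ER-alpha and UAS-driven beta-lactamase reporter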)
[33] = molecular target: Estrogen receptor (Homo sapiens) (UniProt P03372); test: qHTS assay to identify small molecule agonists of the estrogen receptor alpha (ER-alpha) signaling pathway using the BG1 cell line (AID 743079); note: nearly all actives have a fitted effect of over 20% in size
[34] = qHTS assay to identify small molecule antagonists of the estrogen receptor alpha (ER-alpha) signaling pathway using the BG1 cell line (AID 743080; calls by dose curve;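 note: BG1 cells stimulated with 17beta-estradiol alongside compound; series mostly up to about 70 µM; nearly all actives have a fitted effect of over 25% in size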)
Method in brief: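 BG1Luc4E2, endogenous ER-alpha, 4xERE-luc; 5 d charcoal-stripped FBS, phenol red free; 24 h plating; cpd + 17beta-estradiol 21.5 h, 37 C/5% CO2; CellTiter-Fluor viability 30 min, then ONE-Glo luciferase 30 min RT.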

[35] = qHTS assay to identify small molecule antagonists of the estrogen receptor alpha (ER-alpha) signaling pathway using the BG1 cell line - cell viability counter screen (AID 743081);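 note: compound given together with 17beta-estradiol as the ER stimulus; series mostly up to about 70 µM; nearly all actives have a fitted effect of over 45% in size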
Aromatase (Homo sapiens) = Aromatase (Homo sapiens) (UniProt P11511); test: qHTS assay to identify aromatase inhibitors (AID 743083)
Aromatase (Homo sapiens), sequence (P11511 whole entry, looked up): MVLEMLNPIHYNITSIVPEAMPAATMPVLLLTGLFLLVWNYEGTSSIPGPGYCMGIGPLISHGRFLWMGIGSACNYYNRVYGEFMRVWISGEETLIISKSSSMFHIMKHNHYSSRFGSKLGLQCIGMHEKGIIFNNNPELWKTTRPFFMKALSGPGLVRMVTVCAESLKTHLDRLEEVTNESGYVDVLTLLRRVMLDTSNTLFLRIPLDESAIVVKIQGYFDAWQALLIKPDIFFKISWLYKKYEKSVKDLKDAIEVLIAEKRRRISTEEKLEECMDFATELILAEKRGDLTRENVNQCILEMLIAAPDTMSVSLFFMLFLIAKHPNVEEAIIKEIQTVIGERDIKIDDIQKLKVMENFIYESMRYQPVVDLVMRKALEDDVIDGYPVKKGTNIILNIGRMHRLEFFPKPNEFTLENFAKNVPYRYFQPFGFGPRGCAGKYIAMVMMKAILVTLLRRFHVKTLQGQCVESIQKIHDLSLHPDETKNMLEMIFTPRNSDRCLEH

[36] = qHTS assay to identify aromatase inhibitors - cell viability counter screen (AID 743084)
[37] = molecular target: Aryl hydrocarbon receptor (Homo sapiens) (UniProt P35869); test: qHTS assay to identify small molecule that activate the aryl hydrocarbon receptor (AhR) signaling pathway (AID 743085);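 note: HG2L7.5c1 human HepG2 liver cells with stably integrated DRE-driven firefly reporter; series mostly up to about 70 µM; nearly all actives have a fitted effect of over 15% in size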
Aryl hydrocarbon receptor (Homo sapiens), sequence (P35869 whole entry, looked up): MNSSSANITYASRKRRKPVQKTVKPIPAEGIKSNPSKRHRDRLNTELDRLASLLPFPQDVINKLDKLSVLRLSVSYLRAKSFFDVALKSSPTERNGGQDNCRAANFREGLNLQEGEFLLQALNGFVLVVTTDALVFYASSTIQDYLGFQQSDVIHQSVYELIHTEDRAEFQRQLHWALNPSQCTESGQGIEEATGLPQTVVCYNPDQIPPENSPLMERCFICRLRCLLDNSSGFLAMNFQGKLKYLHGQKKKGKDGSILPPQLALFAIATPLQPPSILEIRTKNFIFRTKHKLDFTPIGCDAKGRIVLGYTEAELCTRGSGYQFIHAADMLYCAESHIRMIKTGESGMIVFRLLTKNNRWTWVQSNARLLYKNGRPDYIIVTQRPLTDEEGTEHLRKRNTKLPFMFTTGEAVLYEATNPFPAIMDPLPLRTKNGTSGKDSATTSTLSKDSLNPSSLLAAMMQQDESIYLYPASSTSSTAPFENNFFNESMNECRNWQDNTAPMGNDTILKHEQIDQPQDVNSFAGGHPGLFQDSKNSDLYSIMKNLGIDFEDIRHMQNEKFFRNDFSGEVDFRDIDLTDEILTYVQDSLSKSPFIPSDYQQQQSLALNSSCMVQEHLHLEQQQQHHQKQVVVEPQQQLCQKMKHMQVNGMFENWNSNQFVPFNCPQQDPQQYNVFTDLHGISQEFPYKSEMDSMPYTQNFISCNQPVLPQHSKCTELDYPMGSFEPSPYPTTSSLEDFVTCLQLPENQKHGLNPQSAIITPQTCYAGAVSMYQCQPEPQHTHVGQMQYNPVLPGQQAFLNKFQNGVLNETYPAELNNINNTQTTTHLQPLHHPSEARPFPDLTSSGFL
Method in brief: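 AhR agonist activity is inferred from enhanced light output of a DRE-controlled firefly luciferase reporter in HepG2 cells, measured with ONE-Glo following 24 h treatment at 37C.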

[38] = qHTS assay to identify small molecule that activate the aryl hydrocarbon receptor (AhR) signaling pathway - cell viability counter screen (AID 743086)
Method in brief: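 Cytotoxicity counter screen: CellTiter-Fluor signal (30 min, 37 C) in 4000 HepG2 cells/well carrying the DRE-luciferase reporter, following 24 h compound exposure at 37 C.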

[39] = molecular target: Peroxisome proliferator-activated receptor gamma (Homo sapiens) (UniProt P37231); test: qHTS assay to identify small molecule agonists of the peroxisome proliferator-activated receptor gamma (PPARg) signaling pathway (AID 743094; active = well fitted activation curve with a large enough effect in the signal ratio in the repeat runs, not every such curve was filed as active; the % refers to the signal ratio)
Peroxisome proliferator-activated receptor gamma (Homo sapiens), sequence (P37231 whole entry, looked up): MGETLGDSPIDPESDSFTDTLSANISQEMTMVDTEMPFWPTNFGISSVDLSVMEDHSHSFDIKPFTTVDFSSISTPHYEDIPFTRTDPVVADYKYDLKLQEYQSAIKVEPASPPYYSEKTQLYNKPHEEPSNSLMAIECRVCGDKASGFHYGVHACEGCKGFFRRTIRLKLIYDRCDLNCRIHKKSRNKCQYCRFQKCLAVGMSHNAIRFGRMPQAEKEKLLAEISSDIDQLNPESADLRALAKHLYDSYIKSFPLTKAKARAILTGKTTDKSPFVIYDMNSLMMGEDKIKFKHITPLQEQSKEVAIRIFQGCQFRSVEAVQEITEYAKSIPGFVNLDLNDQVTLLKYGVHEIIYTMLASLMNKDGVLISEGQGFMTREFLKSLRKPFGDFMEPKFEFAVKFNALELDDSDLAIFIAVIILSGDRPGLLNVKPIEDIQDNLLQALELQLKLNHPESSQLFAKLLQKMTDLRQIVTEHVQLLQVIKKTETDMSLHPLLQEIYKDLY
Method in brief: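 GeneBLAzer PPARg UAS-bla HEK293H cells were plated, rested 5 h, then exposed to compounds for 17 h at 37C. Beta-lactamase activity was read by LiveBLAzer B/G FRET substrate fluorescence after 1 h at room temperature.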

Measured: Potency

O=C(O)Cc1cn(-c2ccccc2)nc1-c1ccc(Cl)cc1
inactive: [1] | [2] | [3]

Nc1ccncc1N
inactive: [1] | [2] | [3]

O=S(=O)(O)c1cccc(S(=O)(=O)O)c1
inactive: [1] | [2] | [3]

CC(C)c1ccc2ncccc2c1
inactive: [1] | [2] | [3]

Cc1cc(Cl)c(C)cc1Cl
inactive: [1] | [2] | [3]

COC(=O)[C@H]1[C@@H](OC(=O)c2ccccc2)C[C@@H]2CC[C@H]1N2C
not listed: [1] | [2] | [3]
inactive: all other assays above
